{"source": "PubChem BioAssay AID2384", "about": "(Southern Research Specialized Biocontainment Screening …, 2010)", "note": "In all, about 2,300 compounds went through this assay and about 1,100 (48%) were called active. The set was probably picked from earlier hits. The list shows a part of the results. Entries with a potency or affinity are not part of this list. Unmarked numbers belong to inactive results. The rule behind the calls is not given here."}
{"assay": "inhibitors in S. typhi counter-screen strain, dose response, counter-screen for PhoP regulon inhibitor project, fluorescence, 4 h (AID 2384)", "settings": "S. typhi GFP reporter counter-screen; series mostly up to 150 µM; inhibition: at the top concentration", "units": {"inhibition": "%"}}
{"smiles": "Cc1[nH]c(=O)[nH]c(=O)c1S(=O)(=O)N1CCCC(C(=O)NCc2ccc3c(c2)OCO3)C1", "note": "(stereo not drawn)", "inhibition": -18.7}
{"smiles": "CCc1cccc2c(C=C(C#N)C#N)cn(CC(=O)N3CCCCCC3)c12", "inhibition": -11.1}
{"smiles": "N#Cc1c(/N=C/c2cccs2)sc2c1CCCCC2", "inhibition": -21.1}
{"smiles": "Cc1nc(NC2=NCN(CCCN3CCOCC3)CN2)nc2c(C)cccc12", "inhibition": 24.1}
{"smiles": "COc1cccc(CNC(=O)C2CCN(S(=O)(=O)c3ccc(C)cc3)CC2)c1", "inhibition": -14.8}
{"smiles": "COc1cccc(NC(=O)CN(C)C(C)C(=O)Nc2ccc(S(=O)(=O)N3CCOCC3)cc2)c1", "note": "(stereo not drawn)", "inhibition": -0.15}
{"smiles": "CC(C)Cc1c(O)nc(SCC(=O)Nc2ccc3c(c2)CCC3)[nH]c1=O", "inhibition": 27.6}
{"smiles": "Nc1nc(SCC(=O)Nc2ccc3c(c2)CCC3)n[nH]1", "inhibition": 6.01}
{"smiles": "Cc1nn(-c2nc3ccccc3[nH]2)c(N)c1-c1ccccc1", "inhibition": 17.9}
{"smiles": "N#CC(C(=O)C12CC3CC(CC(C3)C1)C2)c1nc2ccccc2[nH]1", "note": "(stereo not drawn)", "inhibition": -2.5}
{"smiles": "CC(=O)c1ccc(NC(=S)NC(NC(=O)c2ccco2)C(Cl)(Cl)Cl)cc1", "note": "(stereo not drawn)", "inhibition": 15.3}
{"smiles": "CC(C)SCc1nc2ccccc2[nH]1", "inhibition": -16.5}
{"smiles": "COc1cccc(CNS(=O)(=O)c2ccc3c(c2)NC(=O)CS3)c1", "inhibition": -0.3}
{"smiles": "O=C(O)CC12CC3CC(C1)CC(n1ncc(NCC4CCCO4)c(Cl)c1=O)(C3)C2", "note": "(stereo not drawn)", "inhibition": -22.1}
{"smiles": "Cc1ccc(NC2=C(Cl)C(=O)OC2OC(=O)c2ccco2)c(C)c1", "note": "(stereo not drawn)", "inhibition": -8.96}
{"smiles": "O=C(NCc1nc2ccccc2[nH]1)c1ccc([N+](=O)[O-])cc1", "inhibition": 37.4}
{"smiles": "CN(C)C(CNc1ccc([N+](=O)[O-])cc1C#N)c1ccccc1", "note": "(stereo not drawn)", "inhibition": 32.1}
{"smiles": "COc1ccc(C2=NN3C(C2)c2ccccc2OC3c2cccs2)cc1", "note": "(stereo not drawn)", "inhibition": 10.4}
{"smiles": "CCS(=O)(=O)N1CCN(C2CCC(c3ccccc3)CC2)CC1", "note": "(stereo not drawn)", "inhibition": 24.4}
{"smiles": "CNS(=O)(=O)c1cc(OC)ccc1OC", "inhibition": -5.88}
{"smiles": "NC(=O)c1cc(C(=O)c2cccc(Cl)c2Cl)c[nH]1", "inhibition": 29.6}
{"smiles": "CCOC(=O)COn1c(=O)c(-c2cccs2)[n+]([O-])c2ccccc21", "inhibition": 4.01}
{"smiles": "CCOc1ccc(N2C(=O)S/C(=C\\c3ccc(O)c(OC)c3)C2=O)cc1", "inhibition": -3.62}
{"smiles": "c1ccn(-c2ccc(-c3ccn[nH]3)cc2)c1", "inhibition": -23.6}
{"smiles": "CC(=O)Nc1nc(C)c(-c2csc(Nc3ccc(O)cc3)n2)s1", "inhibition": 36.7}
{"smiles": "Cc1cc(C)c[n+](CC(=O)c2ccc(NC(=O)c3ccccc3)cc2)c1", "inhibition": 29.9}
{"smiles": "Cc1cc(NS(=O)(=O)c2ccc(Nc3nc(-c4sc(NC(=O)c5ccccc5)nc4C)cs3)cc2)no1", "inhibition": -13.7}
{"smiles": "CC(C)(C)n1nc2c(c1NC(=O)c1ccccc1)CS(=O)(=O)C2", "inhibition": 15.3}
{"smiles": "Clc1ccc(Cn2cc(Br)cn2)cc1Cl", "inhibition": 12.1}
{"smiles": "COC(=O)Cn1c(=O)c(C)nc2ccccc21", "inhibition": -6.54}
{"smiles": "COCCn1nnnc1C(c1cccc(OC)c1OC)N1CCN(C2CCCCC2)CC1", "note": "(stereo not drawn)", "inhibition": -15.4}
{"smiles": "COc1cc2[nH]c(=O)n(Cc3ccc(C(=O)N4CCC(N5CCCCC5)CC4)cc3)c(=O)c2cc1OC", "inhibition": -16.4}
{"smiles": "O=C1c2cccnc2C(=O)N1c1ccccc1-c1ccccc1", "inhibition": 14.5}
{"smiles": "CC(C)(C)n1nc2c(c1NC(=O)c1cccs1)CS(=O)C2", "note": "(stereo not drawn)", "inhibition": 5.52}
{"smiles": "CC(C)(C)c1ccc(C(=O)NNC(=O)Cc2ccccc2)cc1", "inhibition": 9.8}
{"smiles": "O=C(c1cccs1)N1CCN(S(=O)(=O)c2ccccc2)CC1", "inhibition": 11.9}
{"smiles": "CCc1ccccc1NC(=S)N(Cc1cccc(C)c1)c1cccnc1", "inhibition": -8.36}
{"smiles": "N=c1sc2c(n1Cc1ccccc1)CCCC2", "inhibition": 25.6}
{"smiles": "N#Cc1c(-c2ccccc2)ccn(Cc2cccc(Cl)c2)c1=O", "inhibition": 0.97}
{"smiles": "Nc1nc2n(n1)C(c1ccco1)CC(c1ccc(Cl)c(Cl)c1)N2", "note": "(stereo not drawn)", "inhibition": -6.04}
{"smiles": "Cc1ccc2nc3c(c(N)c2c1)CCN3C", "inhibition": 22.2}
{"smiles": "O=C(CSc1nnnn1C1CCCCC1)N1CCCC1", "inhibition": 3.49}
{"smiles": "Cc1cc(C)nc(NS(=O)(=O)c2ccc(N3C(=O)C4CC=C(Cl)CC4C3=O)cc2)n1", "note": "(stereo not drawn)", "inhibition": -4.28}
{"smiles": "CCOc1ccccc1NC(=O)Nc1ccncc1", "inhibition": -8.96}
{"smiles": "Cc1ccc(NC(=O)C(=O)NCc2ccncc2)cc1", "inhibition": -0.03}
{"smiles": "O=S(=O)(Nc1ncccn1)c1ccc(NC(=S)Nc2ccc(Cl)cc2)cc1", "inhibition": -30.1}
{"smiles": "COC(=O)Cc1ccc(NC(=S)NCc2ccc(Cl)cc2)cc1", "inhibition": -2.91}
{"smiles": "Fc1cccc(NC(=S)NCc2ccc(Cl)cc2)c1", "inhibition": -6.29}
{"smiles": "CCNC(=S)Nc1cccc(S(=O)(=O)Nc2ccccc2OC)c1", "inhibition": 8.49}
{"smiles": "Cc1ccc(S(=O)(=O)N(Cc2n[nH]c(=S)n2-c2ccccc2)c2ccccc2)cc1", "inhibition": 2.7}
{"smiles": "CCN(C1CCCCC1)S(=O)(=O)c1ccc(OC)c(C)c1", "inhibition": 15.5}
{"smiles": "Cc1cnc(C(=O)Nc2nnc(C)s2)cn1", "inhibition": 20.5}
{"smiles": "CN1CCCN(S(=O)(=O)c2ccc3c(c2)OCCO3)CC1", "inhibition": -1.35}
{"smiles": "O=C(O)C1Cc2ccccc2CN1S(=O)(=O)c1ccc2ccccc2c1", "note": "(stereo not drawn)", "inhibition": -12.1}
{"smiles": "O=S(=O)(Nc1cccc(-c2cn3c(n2)SCC3)c1)c1ccc(F)cc1F", "inhibition": 12}
{"smiles": "CCC(CC)C(=O)NCCc1cc2ccc(C)cc2[nH]c1=O", "inhibition": -28.8}
{"smiles": "COc1ccc(NC(=O)N(CCc2ccccc2)Cc2cc3c(C)cc(C)cc3[nH]c2=O)cc1", "inhibition": 4.09}
{"smiles": "COc1ccc(Cl)cc1-c1n[nH]c(=S)o1", "inhibition": 27.2}
{"smiles": "CC1CC1C(=O)Nc1nc2ccc(S(C)(=O)=O)cc2s1", "note": "(stereo not drawn)", "inhibition": 10.3}
{"smiles": "Cc1ccc(N2C(=O)[C@@H]3[C@H](C2=O)[C@H]2C=CC=NN2[C@@H]3C(=O)Nc2ccc(Cl)cc2)cc1", "inhibition": 0.6}
{"smiles": "COc1ccccc1CNC(=O)Cn1c(=O)oc2cc(S(=O)(=O)N3CCCC3)ccc21", "inhibition": -16.5}
{"smiles": "COc1cccc(NC(=O)COC(=O)Cc2ccccc2[N+](=O)[O-])c1", "inhibition": -5.35}
{"smiles": "Cc1ccc(NC(=O)c2sccc2C)cc1[N+](=O)[O-]", "inhibition": 4.72}
{"smiles": "O=C(Nc1ccc(Cl)cc1)c1cccs1", "inhibition": -2.55}
{"smiles": "O=C(N/N=C/c1cccc(OCc2ccccc2)c1)c1cccs1", "inhibition": 31.4}
{"smiles": "Cc1ccc(NC2OC(CO)C(O)C(O)C2O)cc1", "note": "(stereo not drawn)", "inhibition": -6.38}
{"smiles": "O=C1CC(NC(=O)C(F)(F)F)=NN1c1ccccc1", "inhibition": 11.9}
{"smiles": "Cc1nc2ccc(NC(=O)C(F)(F)F)cc2o1", "inhibition": 18.3}
{"smiles": "NS(=O)(=O)c1cc2c(cc1Cl)NC(Cc1ccccc1)NS2(=O)=O", "note": "(stereo not drawn)", "inhibition": 33.1}
{"smiles": "CCOc1cc(S(=O)(=O)N2CCN(CC)CC2)ccc1Cl", "inhibition": -11.4}
{"smiles": "c1ccc2cc(CSCc3nc4ccccc4[nH]3)ccc2c1", "inhibition": 35.5}
{"smiles": "CCOC(=O)C1CCN(C(=O)CCc2nc3ccccc3[nH]2)CC1", "inhibition": 15.4}
{"smiles": "C#CCOCCOCCOCCNc1nc(N2CCN(C(=O)CCCCCCCCCCNC(=O)[C@H]([C@@H](C)CC)n3cc(CCCCN=C(N)N)nn3)CC2)nc(N2CCN(C(=O)CCCCCCCCCCNC(=O)[C@@H]([C@H](C)O)n3cc(C)nn3)CC2)n1", "inhibition": -8.39}
{"smiles": "C#CCOCCOCCOCCNc1nc(N2CCN(C(=O)CCCCCCCCCCNC(=O)[C@@H](CCSC)n3cc(CCO)nn3)CC2)nc(N2CCN(C(=O)CCCCCCCCCCNC(=O)[C@H]([C@@H](C)CC)n3cc(CCCCCN)nn3)CC2)n1", "inhibition": 35.6}
{"smiles": "c1cc2c(cc1Oc1nc(N3CCOCC3)nc(N3CCOCC3)n1)OCO2", "inhibition": 9.41}
{"smiles": "COc1cc(CNC(=O)CCC(=O)N2C[C@H]3C[C@H](C2)c2cccc(=O)n2C3)cc(OC)c1OC", "inhibition": 7.05}
{"smiles": "CC1(C)Cc2c(sc(NC(=O)COc3ccc(Cl)cc3)c2C(N)=O)C(C)(C)N1", "inhibition": -4.24}
{"smiles": "CCC(=O)N(Cc1cc2cc(OC)ccc2[nH]c1=O)c1ccc(C)cc1C", "inhibition": -16.6}
